SARS PLpro yeast: SARS-CoV PLP inhibition in yeast; S. cerevisiae expressing SARS-CoV PLpro, growth rescue; Potency, µM (top dose mostly 32.9 µM), for the others: top-dose activity, positive = growth rescue, hits mostly activators; 330,000 tested, 0.19% active; calls by dose curve; also: 0% is about no effect; nearly all actives have a fitted effect of over 55% in size
Pf growth 48h: inhibits P. falciparum growth in the first generation, 48 h | P. falciparum luciferase growth in erythrocytes, 48 h | Potency, µM (series often up to 28.7 µM), inactives show at the highest dose activity change, negative = inhibition, hits mostly inhibitors | 310,000 tested, 5.9% active; also: % is scaled to controls: 0 for no effect and ±100 for the full control effect
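Erythrocytes infected with P. falciparum carrying an integrated firefly luciferase reporter (2% hematocrit, 0.1% parasitemia final) were exposed to compounds in RPMI 1640 with 0.5% Albumax at 37 C, 5% CO2. Growth inhibition was scored as reduced luminescence.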
Pf growth 96h: P. falciparum growth inhibition at 96 hour, primary screen for plastid delayed-death inhibitors. Potency, µM (titrated, usually from 28.7 µM), without a hit: top-dose activity change, negative = inhibition, actives largely listed as inhibitors. AID 504834. 320,000 tested, 6.9% active. P. falciparum luciferase reporter growth, 96 h; also: % is scaled to controls: 0 for no effect and ±100 for the full control effect
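Infected RBCs, 2% Hct / 0.05% parasitemia final; luciferase-reporter P. falciparum; cpd 96 h, 37 C, 5% CO2; luciferase detection reagent; luminescence.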
NS1 function inh: blocks influenza NS1 protein function | Potency, µM (doses to about 46.1 µM), without a hit: top-dose activity, positive = more growth | 270,000 tested, 0.4% active | AID 2326; calls by dose curve; also: actives are rising curves; nearly all actives have a fitted effect of over 50% in size
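Compounds were scored for reversing the slow growth caused by influenza A NS1 in S. cerevisiae, measured by optical density at 600 nm. Assay medium contained 2% galactose at pH 6.0; NS1-free yeast of the same strain were the positive control.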
Active calls of the source: *; ? = inconclusive; · = no result shown; [ ] = remark or other dose. In the library only some 10% were active in any assay of this set; here they are far more common. Unless noted, calls follow the shape of the dose curve; as a rule, active = well fitted inhibition curve with a large enough effect; inconclusive = small, poorly fitted or top-dose-only effect, or another doubt; inactive = no such curve, though single readings can be large or run the other way. Potency is read from the fitted curve at half-maximal effect.

SMILES	SARS PLpro yeast	Pf growth 48h	Pf growth 96h	NS1 function inh
CCN(CC)CCCNC(=O)c1cn(CC)c2cc(N3CCN(C(=O)c4ccco4)CC3)c(F)cc2c1=O	-1%	7.4µM*	?	-8%
O=C(NCC(c1ccco1)N1CCCC1)c1cccc(S(=O)(=O)Nc2ccc(Br)cc2)c1 (configuration not stated)	-5%	?	?	7%
C[n+]1cc(C(=O)N2CCCCC2)ccc1/C=C/c1c[nH]c2ccccc12	0%	?	0.41µM*	9%
CCN(c1ccccc1)S(=O)(=O)c1ccc(OC)c(NC(=O)COc2ccc(C(C)=O)cc2)c1	-5%	20%	-16%	·
Cc1ccc(S(=O)(=O)N2CCN(C(=O)/C=C/c3ccccc3)CC2)cc1C	-3%	4.1µM*	13µM*	·
Cc1ccc(S(=O)(=O)c2c(N)n(/N=C/c3ccco3)c3nc4ccccc4nc23)cc1	0%	6.6µM*	?	-47%
COCCNC(=S)N(CCc1c(C)[nH]c2ccc(OC)cc12)Cc1ccco1	1%	9.3µM*	245%	-1%
COc1ccc(C2/C=C\CN(S(=O)(=O)c3ccc(C)cc3)[C@H](Cc3ccccc3)C(=O)N2Cc2ccc(F)cc2)cc1 (some centres not stated)	-3%	4.1µM*	8.3µM*	?
COc1cccc(Nc2nc(N)nc(C(F)(F)F)n2)c1	-2%	62%	55%	-35%
COC(CNC(=O)c1ccc(CS(=O)(=O)c2ccc(C)cc2)o1)OC	-2%	9%[0.00184 µM]	2.6µM*	2%
Cc1c(C(=O)NCCC2=CCCCC2)sc2ncnc(N3CCCCC3C)c12 (configuration not stated)	-19%	?	2.6µM*	-15%
CSCc1c(C(=O)NC2CCCc3ccccc32)oc2ccccc12 (configuration not stated)	4%	1%	6%[5.75 µM]	7%
CCN(CC)CCCNc1nc2cc(OC)c(OC)cc2c2nc(-c3ccccc3)nn12	3%	2.3µM*	22%	2%
Cc1cc(C(=O)NC2CC(C)(C)Cc3c2cnn3-c2cccc(F)c2)n(C)n1 (configuration not stated)	0%	?	9.3µM*	-4%
Cc1ccc(-c2nc3ncccn3c2Nc2ccc3c(c2)OCCO3)cc1	0%	·	12µM*	-8%
O=C(Nc1ccccc1)C1=C[C@H](c2csc3ccccc23)C[C@H](OCCCCO)O1	-3%	?	8.3µM*	4%
CC(=O)NC(NC(=S)Nc1ccc(N=Nc2ccccc2)cc1)C(Cl)(Cl)Cl (configuration not stated)	-3%	12µM*	183%	3%
O=C(Nc1ccccc1N1CCOCC1)c1cccc(S(=O)(=O)N2CCOCC2)c1	7%	?	4.7µM*	·
Cc1ccc(NC(=O)Nc2ccc3c(c2)N(C)C(=O)CS3)nc1	-5%	?	?	11%
C#CCOCCOCCOCCNc1nc(N2CCOCC2)nc(N2CCN(C(=O)CCCCCCCCCCNC(=O)[C@@H]([C@H](C)CC)n3cc(CCCCCN)nn3)CC2)n1	-2%	1.2µM*	0.83µM*	·
Cc1ccc(C)c(OC(=O)c2cccc(S(=O)(=O)N3CCN(C)CC3)c2)c1	-5%	?	?	-9%
Cc1cccc(-n2cc(CN3CCN(c4ccccn4)CC3)c(-c3cccc(F)c3)n2)c1	-2%	?	?	1%
Cc1noc(C(=O)N2CCN(Cc3ccc4c(c3)OCO4)CC2)c1Cl	12%	12%	5%	1%
CC(OC(=O)CNC(=O)c1sc2ccccc2c1Cl)c1ccccc1 (configuration not stated)	5%	-11%	12%	·
COc1ccc(CCNC(=O)CSc2nc(O)c(CCC(C)C)c(=O)[nH]2)cc1OC	-10%	-4%	?	9%
SMILES	SARS PLpro yeast	Pf growth 48h	Pf growth 96h	NS1 function inh
COc1ccc(-c2oc3ncnc(NCCCN4CCOCC4)c3c2-c2ccc(OC)cc2)cc1	4%	5.2µM*	82%	-46%
NC(=O)c1ccsc1NC(=O)c1ccc(S(=O)(=O)N2CCCc3ccccc32)cc1	-31%	?	10µM*	?
COc1ccc(N/N=C(/C(C)=O)N2CCCc3ccccc32)cc1	0%	4%	12µM*	-42%
CCCc1cc(=O)[nH]c(SCC(=O)NC(=O)OCC)n1	8%	·	24%	6%
CN(Cc1nc2ccccc2n1C)C(=O)c1ccco1	-8%	15%	1.7µM*	8%
COCCNC(=O)c1cc(-c2ccccc2)n(Cc2cc(C)no2)n1	-3%	31%	32%	·

Screening results: PubChem, National Center for Advancing Translational Sciences (NCATS)
